# Measurements taken from PubChem BioAssay (NCI).
# Where “and” joins values, the source holds several entries; their conditions need not be identical. Equal values may be shown once. The panel holds about 83,000 compounds, 20% with a hit somewhere; the sample as a whole holds those more often.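 For each line, cells grew in 96-well plates with the test compound present at a single concentration for 48 hours.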 Some compounds were tested as several samples or in several runs, with calls that do not always agree. Calls of active or inactive are those of the source. How the source made its calls: active means growth percent below 10; inactive means the rest.
# Experiments:
# Assay in all cases: NCI-60 one-dose screen, 48 h (100 = growth as untreated, 0 = no growth, -100 = all killed)
# Settings in all cases: 10 µM unless noted
# DU-145 prostate = tested on: DU-145 prostate
# K-562 leukemia = tested on: K-562 leukemia
# MALME-3M melanoma = tested on: MALME-3M melanoma
# MDA-MB-231 breast = tested on: MDA-MB-231 breast
# RXF 393 renal = tested on: RXF 393 renal
# SF-268 CNS = tested on: SF-268 CNS
# SF-295 CNS = tested on: SF-295 CNS
# SF-539 CNS = tested on: SF-539 CNS
# UACC-257 melanoma = tested on: UACC-257 melanoma
# M14 melanoma = tested on: M14 melanoma
# HCT-15 colon = tested on: HCT-15 colon
# HT29 colon = tested on: HT29 colon
# U251 CNS = tested on: U251 CNS
# PC-3 prostate = tested on: PC-3 prostate
# SK-MEL-5 melanoma = tested on: SK-MEL-5 melanoma
# UACC-62 melanoma = tested on: UACC-62 melanoma
# LOX IMVI melanoma = tested on: LOX IMVI melanoma
# SK-MEL-28 melanoma = tested on: SK-MEL-28 melanoma
# SNB-75 CNS = tested on: SNB-75 CNS
# SNB-19 CNS = tested on: SNB-19 CNS
SMILES,growth (DU-145 prostate),growth (K-562 leukemia),growth (MALME-3M melanoma),growth (MDA-MB-231 breast),growth (RXF 393 renal),growth (SF-268 CNS),growth (SF-295 CNS),growth (SF-539 CNS),growth (UACC-257 melanoma),growth (M14 melanoma),growth (HCT-15 colon),growth (HT29 colon),growth (U251 CNS),growth (PC-3 prostate),growth (SK-MEL-5 melanoma),growth (UACC-62 melanoma),growth (LOX IMVI melanoma),growth (SK-MEL-28 melanoma),growth (SNB-75 CNS),growth (SNB-19 CNS)
O=[N+]([O-])c1ccc2nc3c4ccccc4c4ccccc4c3nc2c1,100% (inactive),67.4% (inactive),98.6% (inactive),70.2% (inactive),96% (inactive),78% (inactive),107% (inactive),91% (inactive),82.5% (inactive),90.3% (inactive),80.8% (inactive),74.6% (inactive),62.3% (inactive),55.1% (inactive),76.8% (inactive),86.7% (inactive),30.8% (inactive),113% (inactive),,
OCCN1CCN(CCCN2c3ccccc3Sc3ccc(Cl)cc32)CC1,97.3% (inactive) and 95.7% (inactive),13% (inactive) and 22.7% (inactive),16.5% (inactive) and 67.3% (inactive),12.2% (inactive) and 81.6% (inactive),56.1% (inactive) and 55.3% (inactive),80.8% (inactive) and 71.9% (inactive),52.4% (inactive) and 67.9% (inactive),80.2% (inactive) and 83.4% (inactive),-43% (active) and -5.63% (active),-76.7% (active) and 50.1% (inactive),49.6% (inactive) and 80.8% (inactive),,58.2% (inactive) and 73.1% (inactive),47.7% (inactive) and 67% (inactive),50.4% (inactive),-64.3% (active) and 23.5% (inactive),29.4% (inactive) and 69.6% (inactive),-33.9% (active) and 56.1% (inactive),59.8% (inactive) and 45.6% (inactive),75.6% (inactive) and 100% (inactive)
COc1ccc(-c2ncnc3c2ncn3C/C=C/CCl)cc1,81.8% (inactive) and 112% (inactive),67.2% (inactive) and 77.5% (inactive),61.8% (inactive) and 49.7% (inactive),88.8% (inactive) and 89.2% (inactive),7.94% (active) and 42.6% (inactive),87.7% (inactive) and 86.8% (inactive),109% (inactive) and 92.6% (inactive),75.9% (inactive) and 98.9% (inactive),80.5% (inactive) and 77.7% (inactive),,61% (inactive) and 81.2% (inactive),84.6% (inactive) and 84.3% (inactive),64.2% (inactive) and 77.3% (inactive),83.8% (inactive) and 87% (inactive),85.7% (inactive) and 82.4% (inactive),76.6% (inactive) and 74% (inactive),54.2% (inactive) and 70.1% (inactive),98.4% (inactive) and 98.9% (inactive),128% (inactive) and 105% (inactive),87.8% (inactive) and 78.5% (inactive)
O=C(N/N=C/c1cccc2ccccc12)C1CC1,128% (inactive) and 120% (inactive),92.3% (inactive) and 114% (inactive),110% (inactive),95.4% (inactive) and 91.3% (inactive),111% (inactive) and 110% (inactive),115% (inactive) and 104% (inactive),118% (inactive) and 92.9% (inactive),111% (inactive) and 102% (inactive),103% (inactive) and 100% (inactive),110% (inactive) and 108% (inactive),107% (inactive) and 113% (inactive),,,100% (inactive) and 102% (inactive),105% (inactive) and 96.6% (inactive),92.3% (inactive) and 99.8% (inactive),91.8% (inactive),111% (inactive) and 104% (inactive),90.9% (inactive) and 85% (inactive),98.8% (inactive) and 95.1% (inactive)
O=C1CCN(Cc2ccccc2)C(=S)N1,140% (inactive) and 107% (inactive),87% (inactive),92.6% (inactive) and 101% (inactive),125% (inactive) and 98.1% (inactive),122% (inactive) and 121% (inactive),111% (inactive) and 99.5% (inactive),118% (inactive) and 133% (inactive),111% (inactive) and 98.6% (inactive),114% (inactive) and 107% (inactive),103% (inactive) and 112% (inactive),99.2% (inactive) and 98.3% (inactive),121% (inactive) and 98% (inactive),,92.3% (inactive),105% (inactive) and 108% (inactive),102% (inactive) and 98.9% (inactive),105% (inactive) and 99.7% (inactive),126% (inactive) and 107% (inactive),,105% (inactive) and 101% (inactive)
O=C(/C=C\c1ccnc2ccccc12)c1ccc([N+](=O)[O-])cc1,101% (inactive) and 96% (inactive),55.1% (inactive) and 8.08% (active),101% (inactive) and 85.5% (inactive),84.1% (inactive) and 93.2% (inactive),107% (inactive) and 75.7% (inactive),105% (inactive) and 91.6% (inactive),82.6% (inactive),85.2% (inactive),90% (inactive) and 65.8% (inactive),90.7% (inactive) and 79.5% (inactive),87.9% (inactive) and 69.7% (inactive),,95.3% (inactive) and 79.6% (inactive),93.8% (inactive) and 74.7% (inactive),67.4% (inactive) and 53.8% (inactive),82.6% (inactive) and 70.7% (inactive),52.1% (inactive) and 9.87% (active),104% (inactive) and 92.1% (inactive),110% (inactive) and 86.5% (inactive),
Oc1ccccc1/C=N\NC(=S)N/N=C/c1ccccc1O,55% (inactive) and 44.6% (inactive),26% (inactive),39.6% (inactive) and 42.9% (inactive),55% (inactive) and 44.2% (inactive),80.7% (inactive) and 63.9% (inactive),50% (inactive) and 37% (inactive),22.4% (inactive) and 30.6% (inactive),45.4% (inactive) and 23.2% (inactive),40.3% (inactive) and 34.2% (inactive),24.4% (inactive) and 24.5% (inactive),19.1% (inactive) and 22.4% (inactive),,41% (inactive) and 24.2% (inactive),35% (inactive),35.7% (inactive) and -37% (active),20.4% (inactive) and -5.16% (active),28.4% (inactive) and 25.3% (inactive),53.6% (inactive) and 58.8% (inactive),,51.1% (inactive) and 44.6% (inactive)
CC(C)N=c1cc2n(-c3ccc(Cl)cc3)c3ccccc3nc-2cc1Nc1ccc(Cl)cc1,51.4% (inactive) and 15.5% (inactive),14.5% (inactive) and -17.3% (active),5.85% (active) and -83.1% (active) and -46% (active),-0.451% (active) and 26% (inactive) and 10.6% (inactive),8.99% (active) and -11.2% (active) and 12.3% (inactive),45.5% (inactive) and 35.7% (inactive) and 31.2% (inactive),9.83% (active) and 19.6% (inactive) and -10.5% (active),72.8% (inactive) and 73.3% (inactive) and 59.1% (inactive),28.3% (inactive) and 29.6% (inactive) and 7.9% (active),-8.29% (active) and -34.4% (active) and -56.7% (active),14.9% (inactive) and 21% (inactive) and 6.17% (active),,13.7% (inactive) and 33.5% (inactive) and 6.42% (active),22.2% (inactive) and 29.7% (inactive) and 8.73% (active),4.95% (active) and 12% (inactive) and -72.9% (active),36% (inactive) and 34.9% (inactive) and 32.9% (inactive),-20.7% (active) and -48.6% (active) and -80.9% (active),67.7% (inactive) and 72.8% (inactive) and 57.9% (inactive),68.1% (inactive) and 53.7% (inactive) and 24.1% (inactive),49.1% (inactive) and 60.7% (inactive) and 36.4% (inactive)
